Bioassay records (PubChem BioAssay)
Sampled rows, rich in hits. Any-hit rate of the full collection: about 19%.
RORgamma inh – ROR gamma (mouse) transcription inhibition. P51450. Potency, µM (top dose mostly 53.6 µM), for inactives: top-dose activity change, negative = inhibition, most hits filed as inhibitors. actives 5.4% (n = 310,000). Drosophila S2 Gal4-RORgamma UAS-luciferase reporter, 20 h; further: nearly all actives have a fitted effect of over 60% in size
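Drosophila S2 cells stably expressing Gal4-DBD/mouse RORγ fusion under metallothionein promoter plus UAS-luciferase; compound 1 h, then 700 uM CuSO4 induction for 20 h at ambient temperature; inhibition read as reduced luminescence.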
DT40 TDP1 no CPT – qHTS for Inhibitors of human tyrosyl-DNA phosphodiesterase 1 (TDP1): qHTS in cells in absence of CPT. Potency, µM (series often up to 46.2 µM), for the others: at the highest dose activity change, negative = growth inhibition, most hits filed as inhibitors. actives 15% (n = 420,000). DT40 Tdp1-/- hTDP1 cells, no CPT, ATP luminescence, 48 h. AID 686978, 2013; further: nearly all actives have a fitted effect of over 55% in size
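Cells were dispensed at 400 per well, compounds added by pin tool, plates incubated ≥48 hr at 37 °C, then CellTiter-Glo added for 30 min at room temperature before luminescence reading. Line: DT40 Tdp1-/- complemented with hTDP1; camptothecin omitted.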
TDP1 cell CPT – DT40-hTDP1 cell growth loss with CPT | chicken DT40 Tdp1-/-;hTDP1 cells + 20 nM CPT, ATP luminescence, 48 h | Potency, µM (highest dose often 46.2 µM), without a hit: top-dose activity change, negative = growth inhibition, hits mostly inhibitors | actives 12% (n = 420,000); further: nearly all actives have a fitted effect of over 55% in size
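Chicken DT40 Tdp1-/- cells stably complemented with human TDP1 were seeded at 400 cells/well in medium containing 20 nM camptothecin, exposed to pin-transferred compounds, and grown at 37 °C for at least 48 hr. Viability was read as ATP luminescence.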
TDP1 block – inhibitors of human tyrosyl-DNA phosphodiesterase TDP1 | Potency, µM (titrated, usually from 130 µM), inactives show top-dose activity change, negative = inhibition, actives largely listed as inhibitors | AID 485290 | recombinant TDP1, AlphaScreen DNA substrate cleavage | actives 0.28% (n = 350,000) | Q9NUW8; further: nearly all actives have a fitted effect of over 40% in size
Target sequence (Q9NUW8 whole entry, looked up): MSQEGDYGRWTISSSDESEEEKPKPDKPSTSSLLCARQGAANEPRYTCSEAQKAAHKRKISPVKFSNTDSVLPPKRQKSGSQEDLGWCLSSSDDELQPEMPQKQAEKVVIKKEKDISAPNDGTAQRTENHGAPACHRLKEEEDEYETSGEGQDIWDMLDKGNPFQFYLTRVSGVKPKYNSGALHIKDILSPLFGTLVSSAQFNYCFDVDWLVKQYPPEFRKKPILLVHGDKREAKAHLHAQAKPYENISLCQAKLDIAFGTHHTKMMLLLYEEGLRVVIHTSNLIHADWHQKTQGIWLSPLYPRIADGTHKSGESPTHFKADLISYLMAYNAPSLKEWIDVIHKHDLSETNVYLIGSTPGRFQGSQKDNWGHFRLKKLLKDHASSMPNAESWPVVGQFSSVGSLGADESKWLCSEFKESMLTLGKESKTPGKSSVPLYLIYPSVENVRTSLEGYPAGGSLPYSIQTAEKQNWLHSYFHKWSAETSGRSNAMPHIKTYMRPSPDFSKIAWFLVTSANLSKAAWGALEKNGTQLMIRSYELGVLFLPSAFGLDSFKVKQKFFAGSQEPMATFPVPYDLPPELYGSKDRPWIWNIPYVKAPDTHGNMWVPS
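Here, a 5' biotin and 3' phosphotyrosine-FITC DNA oligonucleotide reports Tdp1 activity: intact substrate bridges AlphaScreen beads, while cleavage leaves a 3' phosphate and drops signal. All incubations at room temperature.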
Gal4-VP16 FLuc – inhibits Gal4-VP16 luciferase reporter, ROR gamma counter-screen. AID 2546. Potency, µM (highest dose often 53.6 µM), inactives show top-dose activity, negative = inhibition, hits mostly inhibitors. actives 3.5% (n = 310,000). Drosophila S2 Gal4-VP16 UAS-luciferase, luminescence, 20 h;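 further: Gal4-VP16 expression switched on by copper sulfate through the metallothionein promoter; nearly all actives have a fitted effect of over 50% in size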
Starred values were filed as active, the others as inactive; u = inconclusive; x = no result shown; [ ] = another dose, or the depositor's remark. The call rests on the fitted dose curve; in most records, active means well fitted curve in the direction sought with a large enough effect; inconclusive means small, poorly fitted or top-dose-only effect, or another doubt; inactive means no such curve, though single readings can be large; an effect the other way counts as inactive or inconclusive. On the % scale 0 is the no-effect control and ±100 the full control effect; potency means the concentration at half of the fitted maximal effect.

SMILES	RORgamma inh	DT40 TDP1 no CPT	TDP1 cell CPT	TDP1 block	Gal4-VP16 FLuc
CN(C)/C=C/C(=O)c1ccc(Cl)cc1	u	-7.2%	-9.5%	-2.0%	-99.0%
CCOc1ccc(N(CC)S(=O)(=O)c2c(C)[nH]c(=O)[nH]c2=O)cc1	5.2%	-1.0%	26.0%	x	5.2%
CCOC(=O)c1c(-c2ccc(C)o2)csc1NC(=O)CSc1ncn[nH]1	-2.0%	-7.3%	-20.3%	9.8%	-0.6%
Cc1ccc(S(=O)(=O)N2CCN(Cc3cccnc3)CC2)cc1	29.8%	0.0%	-8.9%	5.7%	4.5%
O=C(NN1C(=O)c2ccccc2NC1c1ccccn1)c1ccccc1 (stereo not given)	u	u	16.4µM*	-1.1%	-19.7%
Cn1ncc2c(N3CCC(Cc4ccccc4)CC3)ncnc21	11.2%	16.4µM*	u	-2.7%	6.1%[10 µM]
COc1ccc([C@H]2CC(=O)C=C(c3ccc4ccn(C)c4c3)C2)cc1	x	18.4µM*	u	4.1%	x
Cc1cc(C(=O)CN2C(=O)NC(c3ccccc3)(c3ccccc3)C2=O)c(C)n1Cc1ccco1	-4.5%	23.1µM*	u	6.3%	4.5%
COc1ccc(NS(=O)(=O)c2ccc(C(=O)N3CCN(c4ccc(F)cc4)CC3)cc2)cc1	x	4.61µM*	10.3µM*	2.9%	x
CCCN(Cc1ccccc1)C(=S)Nc1ccc(OCC)cc1	10µM*	18.4µM*	u	7.1%	-22.2%
N#Cc1ccc(NC(=S)NC(=O)CCc2ccc(S(=O)(=O)N3CCOCC3)cc2)cc1	16.8%	u	13µM*	u	3.4%
C=CCNC(=S)Nc1nc2c(cc1C(=O)OCC)COC(C)(C)C2	10µM*	-11.4%	-17.9%	0.0%	-5.3%
COc1cccc2sc(Nc3nc(-c4ccccn4)cs3)nc12	0.0447µM*	x	x	11.5%	x
Cc1cccc(NC(=O)CC2C(=O)OCCN2Cc2ccccc2)c1 (stereo not given)	x	-25.7%	-23.7%	3.2%	x
CN(C)c1cccc(C(=O)OCC(=O)N(C)c2ccccc2)c1	2.1%	-19.5%	-21.3%	2.8%	4.5%
O=C(Nc1nc2n(n1)C(c1ccccc1)C=C(c1ccccc1)N2)c1ccccc1 (stereo not given)	x	18.4µM*	16.4µM*	x	x
CCCCCCCN(CC)CCCC(O)c1ccc(NS(C)(=O)=O)cc1 (stereo not given)	x	-25.5%	u	x	x
CC(=O)Nc1ccc(OCC(O)Cn2c3ccccc3c3ccccc32)c(C)c1 (stereo not given)	u	18.4µM*	u	7.5%	-15.2%
COCCN(CCOC)S(=O)(=O)c1ccc(C(=O)Nc2sc3c(c2C(N)=O)CCCCC3)cc1	u	u	-28.4%	0.0%	u
C=C1/C(=C\C=C2/CCC[C@]3(C)[C@@H]([C@H](C)OCCC(C)(C)O)CC[C@@H]23)C[C@@H](O)C[C@@H]1O	x	u	15µM*	x	x
CCN(CC)S(=O)(=O)c1ccc(OCC(=O)NC(=O)c2ccccc2OC)c([N+](=O)[O-])c1	-32.5%	-19.3%	-14.6%	-2.9%	15.5%
CCOC(=O)c1c(-c2cccs2)csc1NC(=O)CN1CCOCC1	-18.7%[0.365 µM]	20.6µM*	u	3.3%	x
CCn1nc(C)c(CN2CCC3(CCC(CNC(=O)c4ccccc4)O3)CC2)c1C (stereo not given)	x	-4.4%	3.5%	x	x
Cc1ccc(CCNC(=O)c2cc3c(s2)-c2c(C)cccc2OC3)cc1	x	u	u	-2.9%	x
CNC(=S)/N=C/NOCc1ccc(Cl)cc1Cl	-23.8%	20.6µM*	u	8.8%	-11.5%
SMILES	RORgamma inh	DT40 TDP1 no CPT	TDP1 cell CPT	TDP1 block	Gal4-VP16 FLuc
Cc1ccc(C(=O)NCCOc2ccc(Cl)cc2)cc1	u	-3.6%	11.9%	x	u
O=C(CC1C(=O)OCCN1Cc1ccccc1)Nc1ccc(F)cc1 (stereo not given)	x	-2.2%	u	1.9%	x
CCOC(=O)C(NC(=O)Nc1ccc(O)cc1)(c1ccccc1)C(F)(F)F (stereo not given)	34.1%	-6.6%	-0.2%	2.7%	-1.2%
O=S(=O)(/N=C(/Nc1cccc2ccccc12)c1ccccc1)c1ccc(Br)cc1	18.0%	-0.6%	-19.8%	7.3%	2.8%
Cc1cc(Br)cc2c(C(=O)Nc3c(C)n(C)n(-c4ccccc4)c3=O)cc(-c3cccs3)nc12	u	16.4µM*	23.1µM*	-10.5%	1.8%[0.365 µM]
COC(=O)c1ccc(Cl)c(NC(=O)c2cccc([N+](=O)[O-])c2C)c1	1.2%	-17.6%	-9.0%	1.2%	6.8%
COc1ccc(-n2c(=S)[nH]c3cc(C(=O)NCCCN4CCCC4=O)ccc3c2=O)cc1OC	-17.7%	-3.1%	-4.2%	6.0%	-0.2%
O=C(CCNC(=O)C1CCN(S(=O)(=O)c2ccccc2)CC1)NCc1ccc(Cl)cc1	21.4%	u	-26.8%	1.7%	-11.5%
CC(C)Cc1ccc(C(C)C(=O)Nc2nccs2)cc1 (stereo not given)	12.6µM*	u	u	-1.0%	u
Cc1cc(C(=O)NC2CCCc3ccccc32)ccc1[N+](=O)[O-] (stereo not given)	40.9%	u	u	2.4%	18.0%
O=C(CN1CCN(S(=O)(=O)c2ccc(Br)cc2)CC1)N/N=C/c1ccc(Br)s1	6.31µM*	u	u	0.0%	8.91µM*
CSc1ccccc1NC(=O)CN(C)CC(=O)Nc1ccccc1C(F)(F)F	8.91µM*	-21.7%	-17.1%	0.0%	3.4%[10 µM]
C=C(C)/C=N/NC(=S)Nc1ccc(S(=O)(=O)N2CCOCC2)cc1	u	-29.7%	-0.2%	-1.2%	u
Cc1cc(-n2[nH]c(C)c(C)c2=O)nc(-c2ccccc2O)n1	11.2µM*	u	16.4µM*	3.1%	u
CCOc1ccc(-c2nc(C(N)=O)c3c(n2)n(-c2ccc4c(c2)OCO4)c(=O)n3CC)cc1	x	-17.0%	12.9%	5.8%	x
Cc1c(-c2ccccc2)oc2c(C(=O)OCCN3CCCCC3)cccc2c1=O	-5.0%[2.98 µM]	-6.2%[21.1 µM]	u	10.3%[21 µM]	-12.3%[17 µM]
Cc1nc2ccn(Cc3ccccc3)c(=O)c2cc1C(=O)N1CCN(c2ccccc2)CC1	-27.6%	-15.8%	-23.5%	3.4%	-9.9%
COc1cc(-c2n[nH]c(=S)n2-c2ccc(C)cc2)cc(OC)c1OC	14.8%	-16.5%	16.4µM*	5.6%	0.0%
CN1CCN(c2ncncc2-c2ccccc2C(F)(F)F)CC1	5.3%	-5.5%	-17.4%	x	9.3%
N#C/C(=C/c1ccc(Sc2nc3ccccc3[nH]2)o1)c1ccccc1F	9.4%	16.4µM*	20.6µM*	2.3%	u
CCOc1ccc(CN2CCC(C(=O)N3CCN(c4ccccc4F)CC3)CC2)cc1OC	-12.6%[0.365 µM]	-22.0%	-16.6%	1.1%	x
Cc1cccc2sc(NNC(=O)c3ccc(S(=O)(=O)N4CCCC(C)C4)cc3)nc12 (stereo not given)	3.55µM*	3.66µM*	4.11µM*	6.6%	3.16µM*
O=C(c1ccc2c(c1)[nH]c(=S)n1c3ccccc3nc21)N1CCN(c2cccc(Cl)c2)CC1	2.4%	18.4µM*	18.4µM*	5.8%	-6.4%
